Reference: PubChem BioAssay AID602229 (The Scripps Research Institute Molecular Screening Center, 2012)
Out of some 360,000 compounds screened, about 1,300 (0.36%) were called active.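 How the source made its calls: active means inhibition above the mean of all tested compounds plus 3 SD (cut at about 70% in these data); inactive means the rest.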 The entries come from a sample that favours actives as a whole.

Target: Photoreceptor-specific nuclear receptor (Homo sapiens) (UniProt Q9Y5X4)
Assay: NR2E3 agonists in two-hybrid cells, primary screen, cell-based, luminescence, CHO-S, Gal4-NCOR/VP16-NR2E3 (AID 602229);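 further: 0% = DMSO with NR2E3 transfected cells and 100% = cells lacking NR2E3 construct; higher means lower luciferase signal from less NR2E3 corepressor binding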
Conditions: luciferase, at 3.98 µM, stronger effect = higher value

Photoreceptor-specific nuclear receptor (Homo sapiens), sequence (Q9Y5X4 whole entry, looked up, the tested form may be a part): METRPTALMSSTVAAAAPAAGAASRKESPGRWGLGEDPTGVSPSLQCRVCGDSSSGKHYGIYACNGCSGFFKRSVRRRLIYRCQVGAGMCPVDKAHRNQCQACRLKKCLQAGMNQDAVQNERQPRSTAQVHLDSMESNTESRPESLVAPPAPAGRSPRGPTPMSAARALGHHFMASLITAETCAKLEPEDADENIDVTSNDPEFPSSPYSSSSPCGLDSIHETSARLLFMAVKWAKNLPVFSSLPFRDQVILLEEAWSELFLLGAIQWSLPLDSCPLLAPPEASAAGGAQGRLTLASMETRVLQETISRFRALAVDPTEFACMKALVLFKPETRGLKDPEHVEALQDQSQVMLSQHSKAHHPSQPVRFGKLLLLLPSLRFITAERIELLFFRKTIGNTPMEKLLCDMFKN

Q: Which inhibition does the source give for `CCC(C)(O)C(=O)OC1C(=O)OC2CC3C(C)=CC(=O)C(O)C3(C)C3C4(O)OCC23C1C(C)C4O` (stereo not given) here?
A: 99% (active)

Q: For `CC(C)CN1Cc2cc(N3CCCCC3)ccc2-n2nncc2C1`, which inhibition is on record?
A: 3.03% (inactive)

Q: Which inhibition does the source give for `COC(=O)N(c1ccc(OC)cc1)P1(=S)OCCC(C)O1` (stereo not given) here?
A: -15.4% (inactive)

Q: With `CC(=NCC1CCCO1)c1c(O)n(-c2ccccc2)c(=O)[nH]c1=O` (stereo not given) as the compound, how does the inhibition read?
A: 0.24% (inactive)

Q: For `CCC(=O)OC(Cc1ccccc1)(c1ccccc1)C(C)CN(C)C` (stereo not given), which inhibition is on record?
A: -18.8% (inactive)

Q: With `Nc1ccc(Cc2ccc(N)c(Cl)c2)cc1Cl` as the compound, how does the inhibition read?
A: -10.5% (inactive)

Q: `CN(C)P(=S)(Nc1ccccc1)C(Cl)(Cl)Cl` (stereo not given) was tested. Which inhibition did it give?
A: 5.18% (inactive)

Q: For `CC(=O)OC1C2(CC3N4C(=O)C5(CO)SSC4(CC31O)C(=O)N5C)OC(C)C(C)(C)C2=O` (stereo not given), which inhibition is on record?
A: 99.4% (active)

Q: With `COc1cccc(-c2nc3ccc(N4CCN(C)CC4)cc3[nH]2)c1` as the compound, how does the inhibition read?
A: -20.1% (inactive)

Q: How did the inhibition turn out when `Cc1nn(-c2ccccc2)c(C)c1NC(=O)COC(=O)Cc1ccccc1` was run?
A: 8.66% (inactive)

Q: How did the inhibition turn out when `CNC(=O)N(C)c1nnc(C(C)(C)C)s1` was run?
A: -10.2% (inactive)

Q: How did the inhibition turn out when `COC(=O)C1=C(c2ccc(F)cc2OCc2ccccc2)C[C@@H]2CC[C@H]1N2C(=O)NCc1ccc(C(C)(C)C)cc1` was run?
A: 8.82% (inactive)

Q: Which inhibition does the source give for `Cn1c(O)c(C(=Nc2ccc(F)cc2)c2ccccc2)c(=O)n(C)c1=O` here?
A: -24.4% (inactive)

Q: How did the inhibition turn out when `CCCCCCCCCCCCn1ccc(=N)cc1` was run?
A: 94% (active)

Q: `COc1ccc(Br)cc1CNCCc1cccc(Cl)c1` was tested. Which inhibition did it give?
A: 24.3% (inactive)
